Measurements from PubChem BioAssay (NCI).
This is part of a sample that, as a whole, favours compounds with a hit. Of some 83,000 tested, about 20% had one in any assay.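 Interpretation: 100, growth as untreated; towards 0, rising growth inhibition; 0, no net growth; 0 to -100, cell death. Compounds scoring below 10 were considered active.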 Activity calls are given as the source filed them.

Legend:
Experiment in all cases: NCI-60 one-dose screen, 48 h (100 = growth as untreated, 0 = no growth, -100 = all killed)
Settings in all cases: 10 µM unless noted
[1] = tested on: DU-145 prostate
[2] = tested on: K-562 leukemia
[3] = tested on: MALME-3M melanoma
[4] = tested on: MDA-MB-231 breast
[5] = tested on: RXF 393 renal
[6] = tested on: SF-268 CNS
[7] = tested on: SF-295 CNS
[8] = tested on: SF-539 CNS
[9] = tested on: UACC-257 melanoma
[10] = tested on: M14 melanoma
[11] = tested on: HT29 colon
[12] = tested on: SNB-75 CNS
[13] = tested on: SNB-19 CNS
[14] = tested on: U251 CNS
[15] = tested on: PC-3 prostate
[16] = tested on: SK-MEL-5 melanoma
[17] = tested on: UACC-62 melanoma
[18] = tested on: LOX IMVI melanoma
[19] = tested on: SK-MEL-28 melanoma

Measured: growth

Cc1nc2ccccc2n1CC1NC(=O)NC1=O (stereo unspecified)
inactive: [1] 110% | [2] 99.9% | [3] 102% | [4] 102% | [5] 103% | [6] 96.1% | [7] 107% | [8] 99.4% | [9] 99.1% | [10] 105% | [11] 105% | [12] 78.7% | [13] 98.4% | [14] 103% | [15] 96.2% | [16] 100% | [17] 98.4% | [18] 95.6% | [19] 99.4%

Cc1ccc2nc(C)c(-c3nnc(SCc4ccc(C#N)cc4)o3)n2c1
inactive: [1] 112% | [2] 38% | [3] 101% | [4] 74.2% | [5] 89.5% | [6] 96.6% | [7] 92.9% | [8] 88.3% | [9] 119% | [10] 102% | [12] 77.7% | [13] 90.7% | [14] 95.3% | [15] 109% | [16] 92.9% | [17] 74.4% | [18] 93.2%

Cc1c(O)cc(-c2cnc(N/N=C\c3ccc(Cl)cc3)s2)c(O)c1C
inactive: [1] 100% | [2] 72.2% | [3] 107% | [4] 95.4% | [5] 81.3% | [6] 92.4% | [7] 99.9% | [8] 78.8% | [9] 91.2% | [10] 96.2% | [12] 94.2% | [13] 97% | [14] 89.9% | [15] 66.4% | [16] 79.8% | [17] 81.6% | [18] 62.2% | [19] 94.4%

COc1cccc2c1C(=O)c1c(O)c3c(c(O)c1C2=O)CC(O)(/C(C)=N/NC(=O)CCCCC(=O)N/N=C(\C)C1(O)Cc2c(O)c4c(c(O)c2C(OC2CC(N)C(O)C(C)O2)C1)C(=O)c1c(OC)cccc1C4=O)CC3OC1CC(N)C(O)C(C)O1 (stereo unspecified)
active: [1] -47.4% [5 µM] | [2] -51.8% [5 µM] | [3] -66.9% [5 µM] | [4] -2.21% [5 µM] | [5] -55.4% [5 µM] | [6] -31.3% [5 µM] | [7] -35.3% [5 µM] | [8] -41.8% [5 µM] | [9] -34.3% [5 µM] | [10] -57.1% [5 µM] | [11] -68.9% [5 µM] | [12] -67.7% [5 µM] | [13] -8.14% [5 µM] | [14] 2.32% [5 µM] | [15] -40.4% [5 µM] | [16] -89% [5 µM] | [17] -93% [5 µM] | [18] 1.34% [5 µM] | [19] -76.5% [5 µM]

COc1ccc(S(=O)(=O)NCCNc2nccc(-c3c(-c4cccc(F)c4)nc4sccn34)n2)cc1
inactive: [1] 48.3% | [2] 23% | [3] 49.1% | [4] 61.4% | [5] 28.8% | [6] 35.4% | [7] 58.5% | [8] 77.4% | [9] 66.7% | [10] 38.4% | [11] 23.9% | [13] 58.3% | [14] 52.5% | [15] 29.4% | [17] 39% | [18] 32.9% | [19] 60%
active: [12] -0.29% | [16] 9.62%

CCCCOc1nc2ccccc2cc1C1CNC(=O)c2ccccc2N1 (stereo unspecified)
active: [5] -14.3% | [7] -5.68% | [8] -25.5% | [10] -23.1% | [11] 0.868% | [12] 3.14%
inactive: [1] 10.7% | [2] 12.8% | [3] 45.6% | [4] 47.5% | [6] 43.6% | [9] 57.2% | [13] 33.4% | [14] 18.6% | [15] 24.7% | [16] 15.6% | [17] 32.6% | [18] 27.1% | [19] 45.8%

NC(=S)Nc1cccc(O)c1
inactive: [1] 121% | [2] 106% | [3] 102% | [4] 96.7% | [5] 120% | [6] 109% | [7] 100% | [8] 95.8% | [9] 92.9% | [10] 98.4% | [11] 103% | [12] 83.8% | [13] 99.3% | [14] 95.5% | [15] 105% | [16] 106% | [17] 90.5% | [18] 87.8% | [19] 110%

CCn1c(C)nc2cc(C(N)=O)ccc21
inactive: [1] 110% | [2] 102% | [3] 96.4% | [4] 113% | [5] 93.4% | [6] 104% | [7] 238% | [8] 96.4% | [9] 87.9% | [10] 95.5% | [11] 98.7% | [12] 90.2% | [13] 104% | [14] 95.4% | [15] 101% | [16] 112% | [17] 89.2% | [18] 91.6% | [19] 113%

COc1cc(C2CC(=O)Nc3c2c(C)nn3-c2nc3ccccc3[nH]2)cc2c1OCC(=O)N2 (stereo unspecified)
active: [5] -0.584%
inactive: [1] 111% | [2] 89.3% | [3] 117% | [4] 55.8% | [6] 48.8% | [7] 19.1% | [8] 50.6% | [9] 69.6% | [10] 34.8% | [11] 66.9% | [12] 19.3% | [13] 49.1% | [14] 55.2% | [15] 69.1% | [16] 52.3% | [17] 65.5% | [18] 51.2% | [19] 65.4%

O=C1CCC2=C3C4CCCCC4C(=O)C4CCCC(OC2C1)C34 (stereo unspecified)
active: [1] 0.534% | [2] 5.63% | [3] -33% | [5] -80.8% | [6] 3.25% | [8] 4.64% | [10] 0.565% | [14] 4.33% | [16] -77.9% | [18] 1.47%
inactive: [4] 28% | [7] 33.4% | [9] 28.8% | [11] 85.6% | [12] 43.1% | [13] 34.1% | [15] 46.7% | [17] 50.3% | [19] 52%

O=C1N=c2cc3c(cc2=C/C1=C/c1sc(=S)n(CCc2ccc(O)cc2)c1O)OCCO3
inactive: [1] 80.6% | [3] 36.7% | [4] 24.8% | [5] 92.9% | [6] 91.7% | [7] 101% | [8] 95.8% | [9] 90.3% | [10] 27.8% | [11] 21.2% | [12] 61.4% | [13] 22.9% | [14] 17.8% | [15] 41.4% | [16] 83.3% | [17] 20.7% | [19] 38.7%
active: [2] 6.11% | [18] 3.28%

O=C(CCCCCCSc1nc(-c2ccccc2)cc(-c2ccc(Cl)cc2)n1)NO
active: [1] 6.26% | [2] 8.35% | [3] 7.3% | [5] -17% | [9] 6.32% | [10] 6.52% | [11] 4.56% | [14] 0.693% | [16] -26.9% | [17] -1.11% | [18] -78%
inactive: [4] 25.3% | [6] 15% | [7] 27.1% | [8] 25% | [12] 17.8% | [13] 18.3% | [15] 39.9% | [19] 42%

O=C(/C=C/c1ccc(Cl)nc1)c1ccc(Cl)cc1Cl
active: [2] 7.65% | [18] 6.52%
inactive: [1] 108% | [3] 105% | [4] 107% | [5] 104% | [6] 102% | [7] 91.1% | [8] 107% | [9] 94.5% | [10] 97.6% | [11] 75.8% | [12] 108% | [13] 88.3% | [14] 64% | [15] 101% | [16] 99.5% | [17] 97.2% | [19] 101%

CC(C)Sc1nc(NNC(N)=S)c(C#N)c(-c2ccc(F)cc2)n1
inactive: [1] 110% | [2] 92.5% | [3] 117% | [4] 98% | [5] 101% | [6] 101% | [7] 93.7% | [8] 91.7% | [9] 101% | [10] 104% | [11] 115% | [12] 62.6% | [13] 97% | [14] 95% | [15] 102% | [16] 93.3% | [17] 91.1% | [18] 98.6% | [19] 113%

COc1ccc(C(=O)/C=C/c2c(C(F)(F)F)nc3sccn23)cc1OC
active: [1] -24.6% | [2] -15.1% | [7] -9.31% | [8] -5.52% | [18] 5.55%
inactive: [3] 71.4% | [4] 36.8% | [5] 39.1% | [6] 15.4% | [9] 56.8% | [10] 28.5% | [11] 12.3% | [12] 14.3% | [13] 33% | [14] 15.1% | [15] 53.3% | [16] 31.7% | [17] 20.6% | [19] 52.7%

Cc1cc(O)c(C2=NN(c3ccc(S(N)(=O)=O)cc3)C(c3ccccc3Cl)C2)cc1Cl (stereo unspecified)
active: [1] 4.85% | [2] -18% | [5] -11.7% | [10] -11.9% | [11] 0.516% | [14] 7.79% | [18] -83.7%
inactive: [3] 34.9% | [4] 20% | [6] 11.6% | [7] 63% | [8] 41.9% | [9] 65.2% | [12] 41.7% | [13] 58.1% | [15] 10.9% | [16] 36.5% | [17] 45.1% | [19] 63.2%
